sPLA2-III inh: Blocks human group III sPLA2 activity; Q9NZ20; QFRET BODIPY PC-A2 liposome hydrolysis, fluorescence; inhibition, % at 12.2 µM; 370,000 compounds, 0.56% hits; AID 743126;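 active = inhibition above mean plus 3 SD of compounds lying within the high and low control bounds, cut at about 19% in these data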;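 also: 0% = median of test compound wells and 100% = no enzyme DMSO wells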
Target sequence (Q9NZ20 whole entry, looked up): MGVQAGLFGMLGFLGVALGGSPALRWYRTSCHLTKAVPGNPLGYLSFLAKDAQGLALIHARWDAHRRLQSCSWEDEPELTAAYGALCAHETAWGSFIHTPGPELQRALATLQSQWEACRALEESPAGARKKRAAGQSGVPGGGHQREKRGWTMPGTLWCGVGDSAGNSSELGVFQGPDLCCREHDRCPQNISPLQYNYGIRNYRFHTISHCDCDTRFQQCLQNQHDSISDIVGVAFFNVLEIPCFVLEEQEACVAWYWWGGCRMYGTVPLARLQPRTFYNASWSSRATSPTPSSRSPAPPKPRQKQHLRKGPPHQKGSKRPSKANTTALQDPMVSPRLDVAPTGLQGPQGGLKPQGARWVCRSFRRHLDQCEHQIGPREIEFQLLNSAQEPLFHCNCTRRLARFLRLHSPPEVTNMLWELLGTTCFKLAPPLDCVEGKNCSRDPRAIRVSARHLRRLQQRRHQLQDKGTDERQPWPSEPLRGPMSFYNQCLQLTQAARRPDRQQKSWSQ
rCAG binder: r(CAG) repeat RNA binding; TO-PRO-1 dye displacement fluorescence; inhibition, % at 3 µM; 370,000 compounds, 1.3% hits; AID 651821;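 active = inhibition above the plate cutoff, the mean of all test compounds on that plate plus 3 SD, cut at about 35% in these data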;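 also: 0% = DMSO alone and 100% = 100 µM mitoxantrone as full dye displacement; higher means more dye released from RNA so lower well fluorescence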
bovine MsrA act: activators of bovine methionine sulfoxide reductase A. purified bovine MsrA, absorbance read-out. activation, % at 10.6 µM. 360,000 compounds, 0.3% hits. AID 602163; in the data active = activation above about 7.5%;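 also: 0% = vehicle and 100% = reference activator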
MsrA inhibitor: bovine MsrA inhibition; inhibition, % at 15.5 µM; purified bovine MsrA, absorbance read-out; 360,000 compounds, 0.75% hits; in the data active = inhibition above about 4.5%;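 also: 0% = vehicle wells with enzyme and 100% = reference inhibitor wells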
hGIII sPLA2 conf: human GIII-sPLA2 inhibition, confirmation | shares compounds with sPLA2-III inh | recombinant hGIII-sPLA2, BODIPY PC-A2 QFRET fluorescence | inhibition, % at 12.2 µM | 2,000 compounds, 34% hits | AID 743280;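 active = mean inhibition across triplicates above the hit cutoff set in the earlier primary screen, cut at about 19% in these data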;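 also: 0% = enzyme with DMSO and 100% = DMSO wells lacking enzyme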
BODIPY interf: optically interferes with 535nm fluorescence in sPLA2 counter-screen | shares compounds with sPLA2-III inh | BODIPY FL product fluorescence interference, QFRET | inhibition, % at 12.2 µM | 2,000 compounds, 8.5% hits;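 active = average inhibition above the solvent-only control mean plus 3 SD, cut at about 6% in these data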;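 also: 0% = DMSO with substrate plus product and 100% = DMSO with substrate alone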
The depositor's hits bear a star; . = no result shown. A selection: hits, their analogues and other compounds. The true share with any hit is near 2.8%.

SMILES	sPLA2-III inh	rCAG binder	bovine MsrA act	MsrA inhibitor	hGIII sPLA2 conf	BODIPY interf
Cc1ccc2sc(N(CCCN(C)C)C(=O)c3ccc(S(=O)(=O)N(C)C4CCCCC4)cc3)nc2c1C	-18.2	3.7	2.2	-1.7	.	.
Cc1cc(NS(=O)(=O)c2ccc(N3C(=O)C4C5C=CC(C5)C4C3=O)cc2)nc(C)n1 (stereo not drawn)	21.1*	0.0	2.8	-0.7	-0.5	-7.0
C/C(CC(=O)N1CCN(C=O)CC1)=N\NC(=O)c1ccc(Cl)cc1	4.3	0.2	-1.7	0.9	.	.
CCN(CC)S(=O)(=O)c1ccc(Cl)c(NC(=O)COc2ccc3c(C)cc(=O)oc3c2)c1	20.6*	-1.2	-7.6	0.7	-2.0	-11.7
CSc1n[nH]c(=O)n1-c1cccc(Cl)c1	19.7*	-3.5	-3.4	-0.5	-1.5	-5.7
O=C(Cc1ccc(Nc2nc(=S)[nH]c3ccccc23)cc1)NC1CCCCC1	21.3*	15.5	.	3.6	13.7	-0.5
O=C(NNc1nc2cc3c(cc2s1)OCCO3)c1ccc(F)cc1	18.4	5.3	-1.8	0.3	.	.
CC1([N+](=O)[O-])COC(c2cccc3ccccc23)OC1 (stereo not drawn)	-9.9	1.3	-0.6	0.0	.	.
CC(Oc1ccc(Cl)cc1Cl)C(=O)NCCCN1CCOCC1 (stereo not drawn)	-4.5	-1.9	0.0	-0.1	.	.
COc1ccccc1OCC(=O)Nc1ccc(S(=O)(=O)Nc2cc(C)on2)cc1	-14.8	21.5	-1.6	0.2	.	.
O=P(O)(O)CCP(=O)(c1ccccc1)c1ccccc1	3.4	1.0	-1.3	-1.1	.	.
C/C(=N\NC(=O)CSCc1ccc([N+](=O)[O-])cc1)c1ccccc1O	20.9*	21.9	-2.5	0.9	13.8	-7.5
Nc1ccc(NC(=O)c2cccs2)c(Cl)c1	21.5*	-1.1	-7.9	0.5	7.1	1.9
CCCc1cc(C(=O)NNC(=S)NCC2CCCO2)cs1 (stereo not drawn)	22.6*	-3.4	-1.7	2.4	11.7	3.1
COc1cc(C(=O)NC(=S)NNC(=O)c2cnccn2)cc(OC)c1OC	21.2*	6.2	-3.8	2.2	9.6	-6.0
CCCNC(=O)Nc1cccc(C(=O)OC)c1	20.8*	-2.7	-0.4	-0.1	8.3	-5.8
O=C(NCc1cc([N+](=O)[O-])ccc1O)c1cccc(NS(=O)(=O)c2ccccc2)c1	-14.2	16.5	-1.2	-0.1	.	.
O=C1NC(=S)NC1=Cc1ccc(O)cc1	3.4	-0.3	2.0	1.3	.	.
Oc1cccc2ccc(/C=C/c3ccccc3Br)nc12	26.1*	15.5	-1.9	1.9	5.7	-0.8
O=c1cc(C(F)(F)C(F)F)oc2ccccc12	24.8*	-0.7	-2.5	0.0	-1.7	-6.3
C=CCNS(=O)(=O)c1ccc(OCC(=O)OC)cc1	23.9*	-2.5	-8.2	1.0	0.6	-2.4
CCOC(=O)c1[nH]c(=S)n(-c2ccccc2)c1C(=O)OCC	24.7*	1.9	-4.8	1.6	18.4	0.3
COc1ccc2c(c1)c(C(=O)O)c(C)n2-c1ccc(Cl)cc1	-1.6	8.5	-1.4	-0.3	.	.
Cc1ccc(NC(=O)CSc2nnc3c(n2)[nH]c2ccccc23)cc1	-5.2	1.1	-1.6	-0.3	.	.
Cn1cccc1CC(=O)N/N=C/c1ccc([N+](=O)[O-])cc1	-5.9	7.4	-1.3	2.0	.	.
SMILES	sPLA2-III inh	rCAG binder	bovine MsrA act	MsrA inhibitor	hGIII sPLA2 conf	BODIPY interf
CCCCC(=O)NC(c1ccc(N(C)C)cc1)c1ccc2cccnc2c1O (stereo not drawn)	38.2*	-3.1	-9.4	-0.5	26.2*	-6.8
Fc1cnc(N2CCN(c3ccccc3)CC2)nc1N1CCN(c2ccccc2)CC1	21.3*	-0.3	-2.9	-0.3	-0.7	-6.5
COc1cc(OC)cc(-c2nn[nH]n2)c1	20.1*	-1.4	-5.4	0.1	-2.3	-0.4
CCC(Oc1ccccc1)C(=O)NCCOC (stereo not drawn)	20.8*	6.7	-4.2	-0.1	0.0	-6.9
CCOC(=O)NN1C(=O)c2ccccc2NC1c1ccc(OC)cc1 (stereo not drawn)	21.2*	-3.0	-6.4	0.4	3.8	-6.5
CCCCn1c(N)c(NCc2ccccc2OC)c(=O)[nH]c1=O	-0.6	-6.0	-2.4	1.4	.	.
O=C(Nc1nc(-c2ccccc2)c(-c2ccccc2)s1)c1ccc(S(=O)(=O)N2CCCCC2)cc1	23.0*	0.1	-0.5	0.1	-7.8	2.5
COc1ccc2nc(NC(=O)CCN3C(=S)NC(C)(C)CC3C)sc2c1 (stereo not drawn)	25.6*	-1.6	-4.5	-0.2	23.7*	-10.8
